Each structure is given as a SMILES string. “And” between values parts separate entries of the source, which are not always exact repeats. Equal entries are not always repeated. The source holds several records for some structures; these can differ, active in one and inactive in another. The source made the active and inactive calls. Unless noted, calls come from the whole dose curve; as a rule, active = well fitted curve in the direction sought with a large enough effect in the repeat runs; inconclusive = weak or mixed curves; inactive = no such curve, though single readings can be large; an effect the other way counts as inactive or inconclusive.

In test [1] the test system is thyroid hormone receptor (rat, GH3 cells). The experiment in a line: qHTS assay to identify small molecule agonists of the thyroid receptor (TR) signaling pathway (AID 743066; calls by dose curve).
Test [2] is described as follows: qHTS assay to identify small molecule antagonists of the estrogen receptor alpha (ER-alpha) signaling pathway - cell viability counter screen (AID 743074; calls by dose curve;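 note: HEK293 cells carrying ER-alpha-UAS-bla reporter stimulated with 17beta-estradiol; nearly all actives have a fitted effect of over 45% in size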; note: potency is the fitted concentration of half-maximal effect).
Test [3] concerns the target Estrogen receptor (Homo sapiens) (UniProt P03372). In words: qHTS assay to identify small molecule agonists of the estrogen receptor alpha (ER-alpha) signaling pathway (AID 743075; calls by dose curve;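 note: HEK293 GripTite cells with ER-alpha and UAS-driven beta-lactamase reporter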; note: potency is the fitted concentration of half-maximal effect).
For test [4] the target is unchanged. The experiment in a line: qHTS assay to identify small molecule agonists of the estrogen receptor alpha (ER-alpha) signaling pathway using the BG1 cell line (AID 743079). Note: nearly all actives have a fitted effect of over 20% in size. Note: potency is the fitted concentration of half-maximal effect.
Test [5] can be described thus: qHTS assay to identify small molecule antagonists of the estrogen receptor alpha (ER-alpha) signaling pathway using the BG1 cell line - cell viability counter screen (AID 743081).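 Note: compound given together with 17beta-estradiol as the ER stimulus; nearly all actives have a fitted effect of over 45% in size.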 Note: potency is the fitted concentration of half-maximal effect.
Another test has as its target Aromatase (Homo sapiens) (UniProt P11511). The experiment in a line: qHTS assay to identify aromatase inhibitors (AID 743083). Note: nearly all actives have a fitted effect of over 55% in size. Note: potency is the fitted concentration of half-maximal effect.
Test [6] can be described thus: qHTS assay to identify aromatase inhibitors - cell viability counter screen (AID 743084).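 Note: cells stimulated with testosterone during compound exposure; nearly all actives have a fitted effect of over 55% in size.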 Note: potency is the fitted concentration of half-maximal effect.
Test [7] deals with Aryl hydrocarbon receptor (Homo sapiens) (UniProt P35869). The experiment in a line: qHTS assay to identify small molecule that activate the aryl hydrocarbon receptor (AhR) signaling pathway (AID 743085). Note: nearly all actives have a fitted effect of over 15% in size. Note: potency is the fitted concentration of half-maximal effect. Summed up:
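Measured in HG2L7.5c1 cells: CellTiter-Fluor signal (30 min incubation, 37C) for viability, then luciferase luminescence (30 min, room temperature). Compound contact time was 24 h at 37C, following a 5 h pre-incubation.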

Sequence of Estrogen receptor (Homo sapiens) (P03372 whole entry, looked up): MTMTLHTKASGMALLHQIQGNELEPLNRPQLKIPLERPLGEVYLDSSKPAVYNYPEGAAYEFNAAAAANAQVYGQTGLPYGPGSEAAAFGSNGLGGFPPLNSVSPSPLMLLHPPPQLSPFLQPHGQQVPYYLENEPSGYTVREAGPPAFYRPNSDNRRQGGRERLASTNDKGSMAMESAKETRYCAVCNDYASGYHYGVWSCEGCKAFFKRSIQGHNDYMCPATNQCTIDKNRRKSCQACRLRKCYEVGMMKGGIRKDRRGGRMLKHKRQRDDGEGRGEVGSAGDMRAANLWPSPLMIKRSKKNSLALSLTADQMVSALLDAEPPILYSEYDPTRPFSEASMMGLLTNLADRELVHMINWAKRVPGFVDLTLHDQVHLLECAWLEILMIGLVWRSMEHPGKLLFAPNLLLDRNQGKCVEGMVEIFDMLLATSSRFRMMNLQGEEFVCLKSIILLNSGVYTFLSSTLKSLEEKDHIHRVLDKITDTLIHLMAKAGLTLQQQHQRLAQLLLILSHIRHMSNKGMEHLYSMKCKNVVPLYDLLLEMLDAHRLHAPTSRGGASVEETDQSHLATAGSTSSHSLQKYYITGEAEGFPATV
Sequence of Aryl hydrocarbon receptor (Homo sapiens) (P35869 whole entry, looked up): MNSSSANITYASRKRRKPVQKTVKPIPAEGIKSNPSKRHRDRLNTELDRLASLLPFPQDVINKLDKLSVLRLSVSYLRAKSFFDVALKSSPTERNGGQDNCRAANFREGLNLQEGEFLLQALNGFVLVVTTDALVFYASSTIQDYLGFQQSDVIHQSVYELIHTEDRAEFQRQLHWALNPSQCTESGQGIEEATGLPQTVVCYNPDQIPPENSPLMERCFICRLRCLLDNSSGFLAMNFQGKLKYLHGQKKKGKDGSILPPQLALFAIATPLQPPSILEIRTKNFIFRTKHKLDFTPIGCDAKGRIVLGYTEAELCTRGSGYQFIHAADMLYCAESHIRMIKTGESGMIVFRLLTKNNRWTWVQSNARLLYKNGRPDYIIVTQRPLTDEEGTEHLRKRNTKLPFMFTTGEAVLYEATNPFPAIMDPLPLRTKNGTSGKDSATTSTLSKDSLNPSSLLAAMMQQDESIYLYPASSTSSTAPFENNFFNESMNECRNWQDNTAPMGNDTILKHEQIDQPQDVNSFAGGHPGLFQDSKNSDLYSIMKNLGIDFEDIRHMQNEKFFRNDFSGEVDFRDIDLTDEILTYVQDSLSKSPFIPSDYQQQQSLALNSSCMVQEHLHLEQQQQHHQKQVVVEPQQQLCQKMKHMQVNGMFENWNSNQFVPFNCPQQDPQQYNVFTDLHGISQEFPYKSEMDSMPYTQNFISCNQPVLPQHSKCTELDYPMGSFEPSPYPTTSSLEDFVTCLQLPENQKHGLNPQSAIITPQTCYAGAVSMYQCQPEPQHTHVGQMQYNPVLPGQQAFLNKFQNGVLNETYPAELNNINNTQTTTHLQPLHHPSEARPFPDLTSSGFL
Sequence of Aromatase (Homo sapiens) (P11511 whole entry, looked up): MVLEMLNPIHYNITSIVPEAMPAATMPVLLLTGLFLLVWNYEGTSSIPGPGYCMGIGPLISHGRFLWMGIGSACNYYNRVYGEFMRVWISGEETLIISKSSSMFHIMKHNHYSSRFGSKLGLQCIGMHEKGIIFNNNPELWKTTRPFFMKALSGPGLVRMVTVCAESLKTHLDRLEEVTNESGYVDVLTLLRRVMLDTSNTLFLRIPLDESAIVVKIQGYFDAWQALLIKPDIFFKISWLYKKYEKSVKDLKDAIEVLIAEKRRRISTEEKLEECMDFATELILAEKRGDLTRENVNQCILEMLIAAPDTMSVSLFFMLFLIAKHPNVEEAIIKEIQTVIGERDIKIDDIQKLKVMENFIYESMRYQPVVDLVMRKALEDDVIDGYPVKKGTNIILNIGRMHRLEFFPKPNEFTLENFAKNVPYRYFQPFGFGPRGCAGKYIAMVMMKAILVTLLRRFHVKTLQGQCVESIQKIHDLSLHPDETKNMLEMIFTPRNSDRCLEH

Take `CN1C(C(=O)Nc2ccccn2)=C(O)c2ccccc2S1(=O)=O`: the Potency entry (in test [1]; in test [2]; in test [3]; in test [4]; in test [5]; with Aromatase (Homo sapiens)) was “inactive” each time. In addition, the Potency entry in test [6] was “inactive”. Besides, the Potency result in test [7] is “inactive and 24.6 µM (active)”.
For the compound `c1ccc2cc(Nc3ccc(Nc4ccc5ccccc5c4)cc3)ccc2c1`, the Potency result (in test [1]; in test [2]; in test [5]; with Aromatase (Homo sapiens); in test [6]) was “inactive” each time. In addition, the Potency in test [7] is 30.8 µM (active) and 30.6 µM (active).
Consider `COC(=O)C1=C(C)NC(C)=C(C(=O)OCCN(C)Cc2ccccc2)C1c1cccc([N+](=O)[O-])c1` (stereo not drawn), for which the Potency entry in test [1], in test [2], in test [3] and in test [7] was “inactive” throughout. In addition, the Potency in test [5] is 54.2 µM (active); with Aromatase (Homo sapiens), 29.8 µM (active) and 60.8 µM (active); in test [6], 21.1 µM (active) and 54.2 µM (active).
For `CC(C)OB(OC(C)C)OC(C)C`, the Potency result (in test [1]; in test [2]; in test [3]; in test [4]; in test [5]; in the test with Aromatase (Homo sapiens)) was “inactive” throughout. Further, the Potency entry in test [6] and in test [7] was “inactive” in each case.
Turning to `O=C(COc1ccc(Cl)cc1)N1CCN(Cc2ccc3c(c2)OCO3)CC1`, the Potency entry (in test [1]; in test [3]; in test [5]; with Aromatase (Homo sapiens); in test [6]; in test [7]) was “inactive” each time. Also, the Potency entry in test [2] is “inactive and 30.9 µM (active)”.
In the case of `CC(C)=CCCC(C)CCO` (stereo not drawn), the Potency entry (in test [1]; in test [2]; in test [3]; in test [4]; in test [5]; with Aromatase (Homo sapiens)) was “inactive” throughout. In addition, the Potency entry in test [6] and in test [7] was “inactive” each time.
On to `O=C(/C=C/C=C/c1ccc2c(c1)OCO2)N1CCCCC1`, for which the Potency entry (in test [1]; in test [2]; in test [3]; in test [5]; with Aromatase (Homo sapiens); in test [6]) was “inactive” in each case. Also, the Potency was 1.37 µM (active) and 3.86 µM (active) in test [4]; 612 nM (active) and 2.17 µM (active) in test [7].
As for `Nc1ccccc1N`, the Potency result (in test [1]; in test [2]; in test [3]; in test [4]; with Aromatase (Homo sapiens); in test [6]) was “inactive” in each case. Moreover, in test [7], the Potency is 27.9 µM (active) and 19.8 µM (active).
Regarding `Cc1c(C(N)=O)cc([N+](=O)[O-])cc1[N+](=O)[O-]`, the Potency entry (in test [1]; in test [2]; in test [3]; in test [4]; in test [5]; with Aromatase (Homo sapiens)) was “inactive” in each case. The Potency result in test [6] and in test [7] was “inactive” each time.
Consider `CC(=O)CC/C=C(\C)CCC=C(C)C`, for which the Potency entry (in test [1]; in test [2]; in test [3]; in test [4]; in test [5]; with Aromatase (Homo sapiens)) was “inactive” throughout. Moreover, the Potency entry in test [6] and in test [7] was “inactive” throughout.
Turning to `Nc1ncn([C@@H]2O[C@H](CO)[C@@H](O)[C@H]2O)c(=O)n1`, the Potency entry in test [1], in test [2], in test [3], in test [4], in test [5] and in test [7] was “inactive” each time. Moreover, in the test with Aromatase (Homo sapiens), the Potency is 13.3 µM (active) and 8.63 µM (active).
As for `O=C(OCc1ccccc1)c1ccccc1O`, the Potency result (in test [1]; in test [2]; in test [3]; in test [5]; with Aromatase (Homo sapiens); in test [6]) was “inactive” throughout. Further, the Potency result in test [7] was “inactive”. Further, the Potency in test [4] is 24.3 µM (active).
`Nc1ccc(Cl)cc1Cl`: the Potency result (in test [1]; in test [2]; in test [3]; in test [4]; in test [5]; with Aromatase (Homo sapiens)) was “inactive” in each case. The Potency entry in test [6] and in test [7] was “inactive” in each case.
In the case of `CCCCNS(=O)(=O)c1ccccc1`, the Potency entry (in test [1]; in test [2]; in test [3]; in test [4]; in test [5]; in the test with Aromatase (Homo sapiens)) was “inactive” each time. The Potency result in test [6] and in test [7] was “inactive” each time.
Regarding `Cc1cccc(N(C)C(=S)Oc2ccc3ccccc3c2)c1`, the Potency result (in test [1]; in test [2]; in test [3]; in test [5]; with Aromatase (Homo sapiens); in test [6]) was “inactive” in each case.
Take `O=C(c1ccccc1)c1ccccc1O`: the Potency result in test [1], in test [2], in test [5] and in test [6] was “inactive” throughout. The Potency result in the test with Aromatase (Homo sapiens) was “inactive and 27.3 µM (active)”.
Regarding `Cc1ncc[nH]1`, the Potency entry (in test [1]; in test [2]; in test [5]; with Aromatase (Homo sapiens); in test [6]) was “inactive” each time. In test [7], the Potency result is “inactive and 48.5 µM (active)”.
On to `CCCCC(CC)COCC1CO1` (stereo not drawn), for which the Potency result (in test [1]; in test [2]; in test [3]; in test [4]; in test [5]; with Aromatase (Homo sapiens)) was “inactive” throughout. Besides, the Potency entry in test [6] and in test [7] was “inactive” in each case.
Consider `COC(=O)c1ccccc1`, for which the Potency result (in test [1]; in test [2]; in test [5]; with Aromatase (Homo sapiens); in test [6]; in test [7]) was “inactive” in each case.
Turning to `COc1cccc2c1C(=O)c1c(O)c3c(c(O)c1C2=O)C[C@@](O)(C(=O)CO)C[C@@H]3O[C@H]1C[C@H](N)[C@H](O)[C@H](C)O1`, the Potency entry in test [1], in test [2], in test [4] and in test [7] was “inactive” throughout. For the same compound, the Potency entry was “inactive and 2.68 µM [inconclusive] (active) and 15.5 µM [inconclusive] (active)” in test [3]; “inactive and 27.3 µM (active)” in test [5]; “inactive and 6.68 µM (active) and 1.72 µM (active)” with Aromatase (Homo sapiens); “inactive and 13.3 µM (active) and 12.2 µM (active)” in test [6].
As to `O=CCc1ccccc1`, the Potency result (in test [1]; in test [2]; in test [5]; with Aromatase (Homo sapiens); in test [6]; in test [7]) was “inactive” each time.
As to `CC1=CCC(C(C)(C)O)CC1` (stereo not drawn), the Potency result (in test [1]; in test [2]; in test [3]; in test [4]; in test [5]; in the test with Aromatase (Homo sapiens)) was “inactive” each time. Also, the Potency entry in test [6] and in test [7] was “inactive” in each case.
Turning to `CC(C(=O)O)c1cccc(C(=O)c2ccccc2)c1` (stereo not drawn), the Potency entry (in test [1]; in test [2]; in test [3]; in test [4]; in test [5]; in the test with Aromatase (Homo sapiens)) was “inactive” throughout. Besides, the Potency entry in test [6] and in test [7] was “inactive” each time.
For `O=C(O)c1ccccc1Nc1cccc(C(F)(F)F)c1`, the Potency entry (in test [1]; in test [2]; in test [3]; in test [4]; in test [5]; with Aromatase (Homo sapiens)) was “inactive” throughout. Also, the Potency result in test [6] and in test [7] was “inactive” throughout.
With `c1cc(-c2ccncc2)ccn1`, the Potency result (in test [1]; in test [2]; in test [3]; in test [4]; in test [5]; in the test with Aromatase (Homo sapiens)) was “inactive” throughout. Besides, the Potency entry in test [6] and in test [7] was “inactive” each time.

For the origin of these results see PubChem BioAssay (Tox21).
